For assay [1], the target named is T1, Aurora kinase A (Homo sapiens) (UniProt O14965).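 Note: values are mean percent inhibition.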
T1 sequence (whole entry): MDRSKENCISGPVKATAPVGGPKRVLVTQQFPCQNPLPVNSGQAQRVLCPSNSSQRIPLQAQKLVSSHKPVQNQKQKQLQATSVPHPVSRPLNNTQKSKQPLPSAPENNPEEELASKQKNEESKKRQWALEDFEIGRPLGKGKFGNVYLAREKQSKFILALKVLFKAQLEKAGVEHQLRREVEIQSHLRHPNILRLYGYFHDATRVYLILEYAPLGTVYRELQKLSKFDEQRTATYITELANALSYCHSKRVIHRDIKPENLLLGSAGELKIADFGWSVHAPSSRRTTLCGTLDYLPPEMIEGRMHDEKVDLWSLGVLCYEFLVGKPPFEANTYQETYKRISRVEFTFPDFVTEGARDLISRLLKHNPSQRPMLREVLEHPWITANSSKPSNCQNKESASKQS
Particulars: at 1 µM.

Assay [2] deals with Aurora kinase B (Homo sapiens) (UniProt Q96GD4). Particulars: at 0.1 µM.
For assay [3] the target is unchanged. Particulars: at 1 µM.
Assay [4] deals with T2, Aurora kinase C (Homo sapiens) (UniProt Q9UQB9).
T2 sequence (whole entry): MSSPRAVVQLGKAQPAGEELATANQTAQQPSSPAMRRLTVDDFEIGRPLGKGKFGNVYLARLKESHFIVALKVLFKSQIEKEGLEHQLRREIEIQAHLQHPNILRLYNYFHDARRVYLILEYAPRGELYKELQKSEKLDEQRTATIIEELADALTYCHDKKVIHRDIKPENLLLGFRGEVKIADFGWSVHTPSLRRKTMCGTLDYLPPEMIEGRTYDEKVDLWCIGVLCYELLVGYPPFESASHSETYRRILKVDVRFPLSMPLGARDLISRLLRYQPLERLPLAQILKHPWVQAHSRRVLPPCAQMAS
Particulars: at 0.1 µM.

In assay [5] the target is T2, Aurora kinase C (Homo sapiens). Particulars: at 1 µM.
Assay [6] has as its target Serine/threonine-protein kinase 10 (Homo sapiens) (UniProt O94804). Particulars: at 0.1 µM.
Assay [7] has the same target. Particulars: at 1 µM.
Assay [8] has as its target T3, Mitogen-activated protein kinase kinase kinase kinase 2 (Homo sapiens) (UniProt Q12851).
T3 sequence (whole entry): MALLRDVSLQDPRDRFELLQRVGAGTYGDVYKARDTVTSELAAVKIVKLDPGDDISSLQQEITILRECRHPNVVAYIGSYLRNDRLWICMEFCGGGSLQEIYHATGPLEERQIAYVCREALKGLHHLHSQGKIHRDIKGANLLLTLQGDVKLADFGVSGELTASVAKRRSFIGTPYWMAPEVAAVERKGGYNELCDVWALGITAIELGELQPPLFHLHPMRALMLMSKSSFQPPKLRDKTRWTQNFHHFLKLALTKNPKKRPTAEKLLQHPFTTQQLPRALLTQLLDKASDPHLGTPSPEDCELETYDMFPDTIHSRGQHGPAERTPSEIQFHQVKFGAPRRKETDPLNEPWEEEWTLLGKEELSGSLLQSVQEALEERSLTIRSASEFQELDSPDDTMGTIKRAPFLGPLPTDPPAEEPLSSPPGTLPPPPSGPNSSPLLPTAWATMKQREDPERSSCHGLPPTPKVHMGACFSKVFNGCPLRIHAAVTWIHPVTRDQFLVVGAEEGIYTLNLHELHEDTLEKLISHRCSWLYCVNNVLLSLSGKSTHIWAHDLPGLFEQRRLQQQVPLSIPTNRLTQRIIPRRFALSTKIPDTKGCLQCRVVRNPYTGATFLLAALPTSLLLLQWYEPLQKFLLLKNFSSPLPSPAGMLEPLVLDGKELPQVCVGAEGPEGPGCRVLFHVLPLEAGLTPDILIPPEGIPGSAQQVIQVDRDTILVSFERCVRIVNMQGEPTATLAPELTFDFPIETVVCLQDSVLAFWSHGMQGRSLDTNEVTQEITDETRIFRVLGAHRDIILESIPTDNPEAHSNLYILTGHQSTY
Particulars: at 0.1 µM.

Assay [9] deals with T3, Mitogen-activated protein kinase kinase kinase kinase 2 (Homo sapiens). Particulars: at 1 µM.
For assay [10], the target named is Mitogen-activated protein kinase kinase kinase kinase 4 (Homo sapiens) (UniProt O95819). Particulars: at 0.1 µM.

The structures appear in SMILES notation.

Mitogen-activated protein kinase kinase kinase kinase 4 (Homo sapiens), sequence (O95819 2-1239 limits assumed): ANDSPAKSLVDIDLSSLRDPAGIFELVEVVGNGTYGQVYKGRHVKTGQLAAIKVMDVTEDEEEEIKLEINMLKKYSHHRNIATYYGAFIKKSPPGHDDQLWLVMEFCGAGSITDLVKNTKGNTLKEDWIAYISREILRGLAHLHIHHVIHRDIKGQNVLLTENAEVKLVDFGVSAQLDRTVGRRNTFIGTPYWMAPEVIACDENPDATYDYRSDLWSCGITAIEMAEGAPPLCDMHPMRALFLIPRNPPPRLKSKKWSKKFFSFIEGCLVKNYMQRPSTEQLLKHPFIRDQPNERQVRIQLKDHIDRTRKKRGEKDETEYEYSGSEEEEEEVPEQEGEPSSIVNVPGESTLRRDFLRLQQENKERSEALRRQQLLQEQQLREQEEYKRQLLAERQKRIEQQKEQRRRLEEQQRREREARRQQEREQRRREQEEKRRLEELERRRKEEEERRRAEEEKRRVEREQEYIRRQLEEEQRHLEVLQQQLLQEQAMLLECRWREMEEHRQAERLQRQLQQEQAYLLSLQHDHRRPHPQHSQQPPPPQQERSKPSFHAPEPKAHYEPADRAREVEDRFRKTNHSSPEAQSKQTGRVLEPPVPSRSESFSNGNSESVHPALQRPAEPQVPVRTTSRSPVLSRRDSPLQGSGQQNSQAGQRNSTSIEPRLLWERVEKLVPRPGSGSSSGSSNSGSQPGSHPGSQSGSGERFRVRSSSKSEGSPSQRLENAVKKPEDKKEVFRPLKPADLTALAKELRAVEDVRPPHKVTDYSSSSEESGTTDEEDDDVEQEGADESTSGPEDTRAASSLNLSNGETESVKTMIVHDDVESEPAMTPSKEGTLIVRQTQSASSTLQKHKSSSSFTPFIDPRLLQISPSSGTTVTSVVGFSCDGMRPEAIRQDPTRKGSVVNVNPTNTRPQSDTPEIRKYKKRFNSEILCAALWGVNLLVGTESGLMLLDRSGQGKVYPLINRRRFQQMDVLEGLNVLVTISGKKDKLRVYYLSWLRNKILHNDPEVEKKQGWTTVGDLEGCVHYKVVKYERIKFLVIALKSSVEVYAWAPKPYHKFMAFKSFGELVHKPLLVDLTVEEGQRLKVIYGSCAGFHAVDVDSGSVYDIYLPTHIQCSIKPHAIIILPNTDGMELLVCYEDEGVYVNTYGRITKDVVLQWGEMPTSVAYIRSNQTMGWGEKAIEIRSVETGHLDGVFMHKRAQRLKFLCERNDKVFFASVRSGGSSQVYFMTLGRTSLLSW
Aurora kinase B (Homo sapiens), sequence (Q96GD4 whole entry): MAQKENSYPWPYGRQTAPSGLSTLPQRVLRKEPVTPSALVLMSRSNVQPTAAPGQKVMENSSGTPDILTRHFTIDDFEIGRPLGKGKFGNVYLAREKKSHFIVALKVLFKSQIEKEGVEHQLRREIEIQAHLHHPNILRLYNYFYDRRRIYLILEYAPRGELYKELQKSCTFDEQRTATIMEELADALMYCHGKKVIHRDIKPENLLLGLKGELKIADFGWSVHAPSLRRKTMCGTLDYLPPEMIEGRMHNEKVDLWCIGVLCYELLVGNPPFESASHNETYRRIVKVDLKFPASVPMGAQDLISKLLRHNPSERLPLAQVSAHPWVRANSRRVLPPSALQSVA
Serine/threonine-protein kinase 10 (Homo sapiens), sequence (O94804 whole entry, looked up): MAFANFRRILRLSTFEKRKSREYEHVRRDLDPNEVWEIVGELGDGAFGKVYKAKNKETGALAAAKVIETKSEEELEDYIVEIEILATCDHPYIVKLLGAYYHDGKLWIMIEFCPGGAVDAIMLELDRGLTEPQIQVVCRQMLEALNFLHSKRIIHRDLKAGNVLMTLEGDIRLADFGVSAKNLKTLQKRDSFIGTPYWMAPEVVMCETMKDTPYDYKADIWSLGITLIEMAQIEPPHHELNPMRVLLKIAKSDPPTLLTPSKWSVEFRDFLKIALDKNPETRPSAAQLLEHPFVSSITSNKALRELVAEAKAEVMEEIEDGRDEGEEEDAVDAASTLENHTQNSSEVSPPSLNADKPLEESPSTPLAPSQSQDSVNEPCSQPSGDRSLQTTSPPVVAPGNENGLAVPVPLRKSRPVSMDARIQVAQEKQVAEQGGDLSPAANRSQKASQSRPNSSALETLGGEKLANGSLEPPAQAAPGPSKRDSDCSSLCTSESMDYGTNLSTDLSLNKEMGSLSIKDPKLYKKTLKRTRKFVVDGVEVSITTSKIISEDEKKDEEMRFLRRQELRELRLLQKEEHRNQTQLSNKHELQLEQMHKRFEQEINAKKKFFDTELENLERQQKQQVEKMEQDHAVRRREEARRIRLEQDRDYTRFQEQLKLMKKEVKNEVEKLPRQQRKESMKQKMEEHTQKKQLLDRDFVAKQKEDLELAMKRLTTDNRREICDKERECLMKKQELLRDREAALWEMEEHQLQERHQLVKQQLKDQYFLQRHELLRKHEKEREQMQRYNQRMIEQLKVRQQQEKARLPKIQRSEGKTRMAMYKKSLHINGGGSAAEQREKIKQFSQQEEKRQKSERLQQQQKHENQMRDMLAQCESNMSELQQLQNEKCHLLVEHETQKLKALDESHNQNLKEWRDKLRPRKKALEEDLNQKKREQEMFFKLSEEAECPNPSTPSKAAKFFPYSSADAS

For the compound `CCn1c(-c2nonc2N)nc2c(C#CC(C)(C)O)nc(CN3CCCC3)cc21`, the inhibition in assay [1] is 3.35%; in assay [2], 0.07%; in assay [3], 4.15%; in [4] it was 0.15%; in assay [5], 23.3%; in assay [6], -1.82%. Besides, the inhibition in assay [7] is 1.24%; in assay [8] it was 1.94%; in assay [9], 1.87%; in [10] it was 1.68%.

Turning to `CCN1CCC(CC(=O)Nc2n[nH]c3nc(-c4cccs4)c(Br)cc23)CC1`, the inhibition in assay [1] is 0.27%; in assay [2] it was -0.51%; in assay [3], 3.7%; in assay [4], -1.4%; in assay [5], -3.08%; in assay [6] it was -1.57%. Moreover, the inhibition in assay [7] stood at 1.93%; in [8] it was 0.32%; in assay [9], 2.2%; in assay [10], 0.23%.

In the case of `CCn1c(-c2nonc2N)nc2ccncc21`, the inhibition in assay [1] is 6.98%; in assay [2], 0.79%; in [3], 3.04%; in assay [4], 0.9%; in [5], 6.04%; in assay [6], 2.02%. Further, the inhibition in assay [7] came out at 4.14%; in [8], 1.41%; in assay [9], 3.01%; in [10], 2.18%.

With `Cc1ccc(NC(=O)c2ccnc(N3CCCC3)c2)cc1-c1ccc(C(=O)NCC2CC2)cc1`, the inhibition is 4.67% in [1]; 1.95% in assay [2]; 6.5% in assay [3]; -0.41% in assay [4]; 7.12% in assay [5]; 3.49% in assay [6]. In addition, the inhibition was determined as 7.84% in assay [7], 3.82% in assay [8], 13.5% in assay [9] and 10% in assay [10].

With `CCn1c(-c2nonc2N)nc2c(C#CC(C)(C)O)nc(OC[C@@H](N)c3ccccc3)cc21`, the inhibition was 11.7% in assay [1]; 2.1% in [2]; 7.36% in assay [3]; 4.3% in assay [4]; -0.02% in [5]; -0.81% in [6]. Besides, the inhibition came to 7.62% in assay [7], 0.61% in assay [8], 8.96% in [9] and 1.21% in [10].

As to `Nc1nc(-c2ccccn2)c(-c2ccc3ncccc3n2)s1`, the inhibition came out at 9.43% in assay [1]; 1.61% in [2]; 8.29% in assay [3]; 2.42% in assay [4]; 2.91% in assay [6]; 5.82% in assay [7]. The results for the inhibition in assay [8], in assay [9] and in [10] were 0.08%, 2.92% and 5.35%, respectively.

On to `Nc1nc(-c2ccc3c(c2)C(=Cc2cc(Br)c(O)c(Br)c2)C(=O)N3)cs1`, for which the inhibition in [1] is 29.2%; in assay [2], 1.57%; in assay [3], 6.47%; in assay [4], -0.77%; in assay [5], 9.45%; in [6] it was 2.74%. Besides, the inhibition in assay [7] was 6.29%; in assay [8] it was 1.39%; in [9] it was 5.61%; in assay [10] it was 24.6%.

`COc1ccc(-c2ccncc2)cc1C(N)=O`: the inhibition in [1] is 4.17%; in [2], 5.11%; in assay [3], 7.24%; in assay [4] it was 1.6%; in assay [5], 5.22%; in [6] it was 8.76%. In addition, the inhibition in [7] is 12.9%; in [8], 0.72%; in assay [9], 3.34%; in assay [10], 4.28%.

With `CC(=O)Nc1cccc(C#Cc2cncnc2Nc2ccc(OCc3cccc(F)c3)c(Cl)c2)n1`, the inhibition in assay [1] was 2.65%; in assay [2] it was 3.23%; in [3], 1.96%; in [4], 3.46%; in assay [5], -5.73%; in assay [6], 4.04%. The inhibition in [7] is 14.4%; in [8] it was 2.81%; in assay [9], 2.04%; in assay [10], -0.3%.

Turning to `CN(C)c1cc2c(Nc3ccc4nc(Cc5ccccc5)[nH]c4c3)ncnc2cn1`, the inhibition in assay [1] was found to be 11.5%; in assay [2], 6.09%; in assay [3], 27.4%; in assay [4], 5.94%; in [5] it was 40.3%; in assay [6], 6.78%. Further, the inhibition in assay [7] was found to be 14.4%; in assay [8], 1.35%; in assay [9], 2.07%; in [10], 7.88%.

For the compound `COc1cccc(-n2ncc3c(N/N=C/c4cccc(F)c4)ncnc32)c1`, the inhibition in assay [1] is 16.9%; in assay [2] it was -1%; in [3], 7.83%; in [4] it was -2.12%; in assay [5], 1.75%; in [6], 3.91%. The inhibition was 11.8% in [7], 1.55% in assay [8], 4.59% in assay [9] and 7.45% in assay [10].

`CCn1c(-c2nonc2N)nc2c(N3CCCC3)nccc21`: the inhibition is 2.53% in assay [1]; -1.12% in [2]; 5.43% in assay [3]; 0.17% in [4]; -2.42% in assay [5]; -0.24% in assay [6]. The inhibition in assay [7] was found to be 2.42%; in assay [8] it was 1.22%; in assay [9] it was 4.2%; in assay [10] it was 0.97%.

For `COc1ccc2cc(-c3c(-c4ccncc4)nc(-c4ccc([S+](C)[O-])cc4)n3C)ccc2c1` (centres undefined), the inhibition in assay [1] was determined as 9.25%; in [2], 4.15%; in assay [3], 11%; in [4] it was 2.18%; in assay [5] it was 15.4%; in assay [6], 36%. In addition, the inhibition was 78.4% in [7], 0.6% in assay [8], 0.64% in [9] and 2.59% in assay [10].

In the case of `N#Cc1c(NC(=O)c2cccc3ccccc23)sc2c1CCCC2`, the inhibition in assay [1] came to 5.29%; in assay [2], 1.03%; in assay [3] it was 3.57%; in [4], 1.03%; in [5], 2.63%; in [6], 3.84%. For the same compound, the inhibition in assay [7] worked out at 5.96%; in assay [8], 1.92%; in assay [9] it was 4.41%; in assay [10], 3.89%.

Turning to `CS(=O)(=O)CCNCc1ccc(-c2ccc3ncnc(Nc4ccc(OCc5ccccc5)c(Cl)c4)c3c2)o1`, the inhibition in assay [1] worked out at 1.2%; in [2], 2.22%; in assay [3], 10.4%; in [4] it was 1.18%; in assay [5] it was 7.9%; in [6], 1.97%. Also, the inhibition in [7] is 8.82%; in assay [8], 3.3%; in assay [9], 7.74%; in assay [10] it was 2.21%.

`CS(=O)(=O)Nc1ccc(N/C=C2\C(=O)Nc3ccccc32)cc1`: the inhibition in assay [1] is 47.6%; in [2] it was 7.77%; in assay [3] it was 43%; in assay [4], 6.66%; in [5], 61.1%; in [6], -2.57%. The inhibition amounted to 0.71% in assay [7], 2.65% in [8], 18.6% in [9] and 18.1% in assay [10].

Consider `O=C1NC(=O)C(c2ccc(Cl)cc2)=C1Nc1ccc(Cl)c(C(=O)O)c1`, for which the inhibition in assay [1] is 4.76%; in [2] it was -0.14%; in assay [3] it was 2.81%; in assay [4], -1.78%; in assay [5], -3.59%; in [6], -1.94%. Further, the inhibition in assay [7] is -1.03%; in [8], 0.42%; in [9] it was 2.85%; in assay [10] it was -1.56%.
